The values below come from PubChem BioAssay (NCATS).

For assay [1], the system named is PC26. The experiment in a line: qHTS profiling for inhibitors of Plasmodium falciparum proliferation (AID 504749). To be noted: P. falciparum in erythrocytes, SYBR Green DNA, 72 h; series mostly up to 28.7 µM. In short, it runs like this:
(§1)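 Readout was DNA-dye fluorescence from lysed cultures, ex 485/em 535 nm. Parasitized red cells had grown 72 h with compound; data scaled between 0.29 uM artemisinin and DMSO wells and corrected using vehicle-only plates.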
Background: qHTS replaces the single test concentration by a dilution series.

In assay [2] the test system is PC49. The description is as above. To be noted: P. falciparum in erythrocytes, SYBR Green DNA, 72 h; series mostly up to 28.7 µM. The essentials: as §1
In assay [3] the test system is SC27B. The assay is described as above. To be noted: P. falciparum in erythrocytes, SYBR Green DNA, 72 h; series mostly up to 28.7 µM. The essentials:
as §1

The test system of assay [4] is TAB109. The description is as above. To be noted: P. falciparum in erythrocytes, SYBR Green DNA, 72 h; series mostly up to 28.7 µM. In short, it runs like this: as §1
Assay [5] relates to TAB113. The description is as above. To be noted: P. falciparum in erythrocytes, SYBR Green DNA, 72 h; series mostly up to 28.7 µM. The essentials:
as §1

Assay [6] deals with TAB165. Described as above. To be noted: P. falciparum in erythrocytes, SYBR Green DNA, 72 h; series mostly up to 28.7 µM. The essentials:
as §1

Assay [7] has as its system W2. The description is as above. To be noted: P. falciparum in erythrocytes, SYBR Green DNA, 72 h; series mostly up to 28.7 µM. In short, it runs like this: as §1
Assay [8] concerns CRL-7250. Description: Cytotoxic Profiling of Annotated Libraries Using Quantitative High-Throughput Screening (AID 1296008). For max response: % is set by controls: 0 for no effect and ±100 for the full control effect. To be noted: Five cell lines viability, CellTiter-Glo ATP luminescence, 48-72 h; max response: active compounds read low. In short, it runs like this:
(§2)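 Cells exposed to compounds for 48 or 72 hr at 37 degrees Celsius. Viability read as ATP-coupled luminescence with CellTiter-Glo after 10 min at room temperature.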

Assay [9] relates to HEK293. Described as above. To be noted: Five cell lines viability, CellTiter-Glo ATP luminescence, 48-72 h; max response: active compounds read low. The essentials:
as §2
Background: In ATP-based viability assays light output follows the ATP content of the culture.

Assay [10] has as its system HaCat. The assay is described as above. To be noted: Five cell lines viability, CellTiter-Glo ATP luminescence, 48-72 h; max response: active compounds read low. In short, it runs like this: as §2

Where “and” joins values, the source holds several entries; their conditions need not be identical. Equal values may be shown once. Inconclusive results are not listed. The source holds several records for some structures; these can differ, active in one and inactive in another. Unmarked numbers belong to inactive results. Calls of active or inactive are those of the source. Calls come from the whole dose curve; as a rule, active = well fitted inhibition curve with a large enough effect; inconclusive = small, poorly fitted or top-dose-only effect; inactive = flat fitted curve, though single readings scatter. Peptide text beside a SMILES is read from it.
Note: nearly all actives have a fitted effect of over 60% in size.
Potency is the fitted concentration of half-maximal effect.

In the case of `COC(=O)[C@H](Cc1ccccc1)NC(=O)[C@@H](N)CC(=O)O` (H-Asp-Phe-OMe), the Potency result in [1], in [2], in assay [3], in assay [4], in [5] and in assay [6] was “inactive” throughout. Also, the Potency result in assay [7] is “inactive”. In addition, the max response in assay [8] was 3.9%; in assay [9], -5.62% and -7.54%; in assay [10] it was 0.0507% and -16.9%. Besides, the compound was classed as inactive in assay [8].

With `CCN(CC)C(=S)SSC(=S)N(CC)CC`, the Potency in [8] is 105 nM (active); in assay [9], 59 nM (active) and 313 nM (active) and 841 nM (active); in [10], 11.1 µM (active). The result in [8] was inactive.

On to `CC(=O)NC[C@H]1CN(c2ccc(N3CCOCC3)c(F)c2)C(=O)O1`, for which, in [8], the max response is -4.05% and the result was inactive. The Potency in assay [9] was 13.2 µM (active). Besides, in assay [10], the max response was -2.3% and the call was inactive.

As to `CN(C)[C@@H](CCOc1cccc2ccccc12)c1ccccc1`, in assay [8], the max response was -9.42% and the call was inactive. Further, in assay [10], the max response was 4.48% and the call was inactive.

As to `CC1=C(C(=O)O)N2C(=O)[C@@H](NC(=O)[C@H](N)C3=CCC=CC3)[C@H]2SC1`, the max response is -13.1% in assay [8] and -32.9% in assay [9]. The compound was called inactive in [8], in assay [9] and in [10].

On to `Cc1cc2c(s1)Nc1ccccc1N=C2N1CCN(C)CC1`, for which the Potency entry in [2], in assay [3], in assay [4], in [5] and in assay [6] was “inactive” each time. Further, the compound was called inactive in assay [8], in assay [9] and in [10]. For the same compound, the max response in assay [9] was 0.773%; in assay [10] it was -13.9%.

Consider `CN(C)c1ccc(O)c2c1C[C@H]1C[C@H]3[C@H](N(C)C)C(=O)C(C(N)=O)=C(O)[C@@]3(O)C(=O)C1=C2O`, for which the max response in assay [8] is -30%; in assay [9] it was -11.2%. The compound was classed as inactive in assay [8] and in assay [10].

Regarding `COC(=O)C1=C(C)NC(C)=C(C(=O)OC(C)C)C1c1cccc2nonc12` (stereo not given), the max response was -24.3% in assay [8]; -10.7% in [9]; -5.13% and 3.88% in assay [10].

Regarding `CC(C)[C@H](N)C(=O)OCCOCn1cnc2c(=O)[nH]c(N)nc21`, the Potency entry in [1], in [2], in [3], in assay [4], in [5] and in [6] was “inactive” each time. For the same compound, the Potency entry in assay [7] is “inactive”. The max response was -3.66% and 1.07% in assay [8]; 4.44% in assay [9]. Further, the compound was called inactive in assay [9] and in [10].

For `O=C(NOCC1CC1)c1ccc(F)c(F)c1Nc1ccc(I)cc1Cl`, the max response in [8] was -12.6%; in assay [10] it was -17.9%. In addition, the Potency in assay [9] was 18.7 µM (active); in assay [10], 26.6 µM (active).

For `Clc1ccc2c(N3CCN(CCCN4CCN(c5ccnc6cc(Cl)ccc56)CC4)CC3)ccnc2c1`, the max response in [8] was -5.75%. For the same compound, the compound was called inactive in assay [9] and in assay [10].

Regarding `NS(=O)(=O)c1cc(C(=O)O)c(NCc2ccco2)cc1Cl`, the max response in assay [8] is -5.7% and -6.17%; in [9], 1.46% and -13.3%; in assay [10], -0.435% and 2.7%.

Turning to `COc1cc2c(N3CCN(C(=O)Nc4ccc(OC(C)C)cc4)CC3)ncnc2cc1OCCCN1CCCCC1`, the max response in assay [8] was -25.9% and -20.4%; in [10], 3.85% and 0.506%. Further, the Potency in assay [9] was 18.7 µM (active).

Turning to `COc1cc(Nc2c(C#N)cnc3cc(OCCCN4CCN(C)CC4)c(OC)cc23)c(Cl)cc1Cl`, the Potency is 3.72 µM (active) and 6.51 µM (active) in assay [8]; 2.37 µM (active) and 4.18 µM (active) and 11.6 µM (active) in [9]; 841 nM (active) and 1.66 µM (active) and 2.31 µM (active) in assay [10].

As for `S=c1nc[nH]c2nc[nH]c12`, in [8], the max response was -19.8%. The Potency in [9] is 6.68 µM (active) and 13.2 µM (active); in assay [10], 14.8 µM (active).

Take `CCOC(=O)C1=C(O)C(=O)N(Cc2ccccc2)C1`: the max response in assay [8] is 2.77%; in [9] it was -14.6%; in assay [10] it was 2.45%.

Regarding `CN(C)CCCC1(c2ccc(F)cc2)OCc2cc(C#N)ccc21` (stereo not given), the max response was -4.07% in assay [8]; -24.9% in assay [9]; -6.25% and -3.5% in [10].

Consider `OC(CN1CCN(c2cccc(Cl)c2)CC1)C(c1ccccc1)c1ccccc1` (stereo not given), for which the max response in assay [8] was -4.87%; in [10], -65.8% and -1.92%. Also, the Potency in [9] was 9.35 µM (active).

With `Cc1ccc(C(=O)c2cc(O)c(O)c([N+](=O)[O-])c2)cc1`, the max response in assay [8] was -7.14%; in assay [10], -18.7%. Further, the result in [9] and in assay [10] was inactive.

On to `CC(C)C[C@H](NC(=O)[C@H](Cc1ccccc1)NC(=O)c1cnccn1)B(O)O`, for which the Potency in assay [8] was 59.6 nM (active) and 51.7 nM (active); in assay [9] it was 47.3 nM (active) and 41.1 nM (active); in [10] it was 0.188 µM (active).

On to `COc1ccc(C2(C#N)CCC(C(=O)O)CC2)cc1OC1CCCC1` (stereo not given), for which the Potency entry in assay [1], in assay [2], in assay [3], in assay [4], in [5] and in [6] was “inactive” each time. Also, the Potency entry in assay [7] is “inactive”. The outcome in assay [8], in assay [9] and in [10] was inactive. In [9], the max response is 4.74%.

Take `COc1ccccc1N1CCN(CCN(C(=O)C2CCCCC2)c2ccccn2)CC1`: the outcome in assay [8] was inactive. Further, the max response is 3.7% in [9]; 1.26% and -29.9% in assay [10].

Take `O=C(c1ccccc1)c1ccc2n1CCC2C(=O)O` (stereo not given): the max response in assay [8] was -6.97% and 1.24%; in [9], 1.29% and -15.1%. In assay [10], the compound was classed as inactive.

On to `C[C@@H](N)C1CCC(C(=O)Nc2ccncc2)CC1` (stereo not given in full), for which the max response in assay [8] was -11.2%. The result in [9] and in assay [10] was inactive.

Turning to `Cc1cccc(-c2[nH]ncc2-c2ccc3ncccc3n2)n1`, the figures for the max response in assay [8] and in assay [9] were -2.02% and -26.8%, respectively. Moreover, in assay [10], the compound was classed as inactive.

On to `Cc1cc(=O)oc2cc(O)ccc12`, for which the Potency in assay [5] is 1 µM (active). The Potency entry in assay [7] was “inactive”. The max response in assay [8] is 4.43% and 2.39%; in assay [9], 4.56%; in assay [10], 1.05% and -3.2%. Also, the result in assay [9] was inactive.

Regarding `CCN(CC)CCOc1ccc(Nc2ncc3cc(-c4c(Cl)cccc4Cl)c(=O)n(C)c3n2)cc1`, the figures for the Potency in assay [8], in assay [9] and in assay [10] were 16.6 nM (active), 0.209 µM (active) and 0.264 µM (active), respectively.

`Oc1ccc(-c2nc(-c3ccc(F)cc3)c(-c3ccncc3)[nH]2)cc1`: the max response in assay [8] is -11.9%; in assay [10] it was -6.19%. Also, the Potency in assay [9] is 11.8 µM (active).

For the compound `O=C1c2c(O)cc(O)cc2OC(c2ccc(O)c(O)c2)C1O` (stereo not given), the figures for the max response in assay [8], in [9] and in assay [10] were -1.4%, -0.947% and 2.31%, respectively.
